Our source for the outcome values is PubChem BioAssay AID1159572 (Broad Institute, 2015).

Molecules are shown by their SMILES. Results with a measured potency or affinity are listed apart. Activity calls are given as the source filed them.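 The calls were made as follows: active = compounds whose fitted half-maximal growth inhibition concentration is at most twice their top tested dose; inconclusive = flat fit with 30 to 70% inhibition, or poor fit; inactive = the rest.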

A short description of the assay: P. falciparum Dd2 growth inhibitors, dose response, SYBR Green, dry powder samples, set 4 (AID 1159572).

Take `COc1ccc2c3c([nH]c2c1)[C@H](CO)N(C(C)=O)CC31CCN(C(=O)Nc2c(C)noc2C)CC1`: the compound was called inactive.
